Source: PubChem
HCMV inh – inhibitors of human cytomegalovirus; HFF cells, HCMV-luciferase reporter, 72 h; active compounds read low; activity change, negative = inhibition, % at 57.5 µM; actives 4.5% (n = 410,000); AID 1259415; in the data active means activity change below about -60%; inconclusive means no clear call, values can overlap the other calls; inactive means above about -39%
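Luciferase read-out from HCMV-luciferase-infected HFFs (MOI 1 PFU/cell) 72 h post infection at 37C; compounds added after 16 h cell attachment; activity normalized between buffer-only basal and Salinomycin (10uM) inhibitor controls.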
Pf growth 48h – inhibits P. falciparum growth in the first generation, 48 h; Potency, µM (titrated, usually from 28.7 µM), hits mostly inhibitors; actives 5.9% (n = 310,000); P. falciparum luciferase growth in erythrocytes, 48 h
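Luminescence readout; reporter = integrated firefly luciferase in P. falciparum. RBC culture at 2% hematocrit, 0.1% parasitemia final, 37 C/5% CO2; decreased signal taken as growth inhibition.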
Sm TGR inh – S. mansoni TGR enzyme inhibition | Q962Y6 | purified TGR, DTNB reduction, TNB absorbance 405 nm | Potency, µM (top dose mostly 114 µM), most hits filed as inhibitors | actives 3% (n = 360,000) | AID 485364; further: nearly all actives have a fitted effect of over 60% in size
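TGR 20 nM + NADPH 100 uM (dispensed conc.), cpd preinc 15 min RT; start with NADPH (500 uM addition) then DTNB (15 mM addition). Kinetic TNB absorbance, 405 nm filter. Four-parameter Hill fit across titration.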
Pf growth 96h – P. falciparum growth inhibition at 96 hour, primary screen for plastid delayed-death inhibitors; actives 6.9% (n = 320,000); Potency, µM (highest dose often 28.7 µM), actives largely listed as inhibitors; AID 504834; P. falciparum luciferase reporter growth, 96 h
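P. falciparum expressing integrated firefly luciferase, in erythrocytes at 2% hematocrit, 0.05% parasitemia, incubated with compounds 96 h at 37 C, 5% CO2. Growth inhibition read as loss of luminescence; two-generation exposure targets delayed-death apicoplast inhibitors.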
Giardia FBPA inh – blocks Giardia fructose-bisphosphate aldolase activity; purified Giardia FBPA; Potency, µM (series often up to 59.6 µM), most hits filed as inhibitors; A8B2U2; AID 2451; actives 0.71% (n = 290,000); further: nearly all actives have a fitted effect of over 55% in size
Target sequence (A8B2U2 whole entry, looked up): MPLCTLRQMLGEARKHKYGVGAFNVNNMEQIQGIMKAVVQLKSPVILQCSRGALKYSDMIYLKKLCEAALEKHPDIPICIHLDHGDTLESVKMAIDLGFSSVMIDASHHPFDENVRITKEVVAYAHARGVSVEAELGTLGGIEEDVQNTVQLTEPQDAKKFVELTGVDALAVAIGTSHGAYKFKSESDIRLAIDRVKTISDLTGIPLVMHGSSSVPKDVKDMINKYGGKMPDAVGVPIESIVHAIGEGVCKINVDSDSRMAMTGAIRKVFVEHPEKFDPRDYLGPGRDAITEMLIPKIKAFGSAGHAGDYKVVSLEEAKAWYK
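Giardia FBPA (40 nM reagent) was preincubated 10 min at RT with compound (up to 57.5 uM final), then substrate plus GAPDH/TPI/NAD/arsenate coupling system with diaphorase/resazurin was added; resorufin fluorescence (525/598 nm) was read after 20 min.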
Large screens that a line does not name were inactive. Hits are enriched below; roughly 14% of the tested compounds scored in any of these assays. Unless noted, the call rests on the fitted dose curve; in most records, active means well fitted curve in the direction sought with a large enough effect; inconclusive means small, poorly fitted or top-dose-only effect, or another doubt; inactive means no such curve, though single readings can be large; an effect the other way counts as inactive or inconclusive.

COc1ccc(C(CNS(=O)(=O)c2ccc(C)cc2)N2CCN(C)CC2)cc1 (centres undefined)	none (no result: Giardia FBPA inh)
O=C(NN=Cc1ccccc1O)C(=O)Nc1ccc(F)cc1	none (no result: Pf growth 48h, Sm TGR inh, Pf growth 96h, Giardia FBPA inh)
COc1ccc(CC(=O)NCC2CCCN(Cc3ccc(OC)cc3F)C2)cc1 (centres undefined)	Pf growth 96h 9.3µM
CCCc1nnc(NC(=O)CCC(=O)N2CCN(CCOc3ccc(C)cc3)CC2)s1	HCMV inh inconclusive, Pf growth 48h 10µM, Pf growth 96h inconclusive
C=C1c2cccc(O)c2C(=O)C2C(=O)[C@]3(O)C(=O)C(C(N)=O)C(=O)[C@@H](N(C)C)[C@@H]3[C@@H](O)[C@H]12 (some centres undefined)	none (no result: Pf growth 48h, Sm TGR inh, Pf growth 96h, Giardia FBPA inh)
S=C(NCCOCCOCCNC(=S)Nc1ccccc1)Nc1ccccc1	Pf growth 48h 6.6µM
COc1ccc(NC(=O)CN2CCN(Cc3ccccc3)S2(=O)=O)c(OC)c1	none (no result: Pf growth 48h, Pf growth 96h, Giardia FBPA inh)
CC(SCC(=O)Nc1ccc(F)cc1)c1nc2ccccc2c(=O)[nH]1 (centres undefined)	Pf growth 48h inconclusive (no result: HCMV inh)
Cc1ccc(CN2CCc3[nH]c(=S)[nH]c(=O)c3C2)cc1	none (no result: Giardia FBPA inh)
CN(C1=NC(=O)C(CC(=O)Nc2ccc(Br)cc2)S1)c1ccc(O)cc1 (centres undefined)	Pf growth 96h 5.2µM
Cc1c(Cl)cccc1NC(=S)NCc1cccs1	HCMV inh -80, Pf growth 48h inconclusive
COc1ccc(OC)c(C(=O)CC2OC(=O)c3ccccc32)c1 (centres undefined)	HCMV inh -90, Pf growth 48h inconclusive, Sm TGR inh inconclusive, Pf growth 96h inconclusive
O=C(CSc1ccc(Cl)cc1)Nc1ccc(-c2nc3ccccc3[nH]2)cc1	Pf growth 48h 4.1µM
CC1CCC2C(=O)N(c3ccc(C(=O)Oc4cccc5cccnc45)cc3)C(=O)C2C1 (centres undefined)	Giardia FBPA inh inconclusive
COc1ccccc1/C=C\C(=O)NCC(=O)N/N=C(/C)c1cccc([N+](=O)[O-])c1	none
CCc1nc(C)ccc1OC(=O)C12CC3CC(CC(C3)C1)C2	Pf growth 96h 0.586µM
CC1CCCCN1CCCNc1ccc(C(CC(N)=O)NC(=O)Cc2cccc3ccccc23)cc1[N+](=O)[O-] (centres undefined)	Pf growth 48h inconclusive, Pf growth 96h 2.08µM
Cn1c(Cl)cnc1C1CC(=O)c2cc(Cl)ccc2O1 (centres undefined)	HCMV inh -96, Pf growth 48h inconclusive, Pf growth 96h inconclusive
Cc1ccc(S(=O)(=O)N2CCCC2CNC(=O)C(=O)NCc2ccccn2)cc1 (centres undefined)	none (no result: Giardia FBPA inh)
Cc1ccc2cccc(OCC(=O)NCc3ccco3)c2n1	Sm TGR inh 45µM, Pf growth 96h inconclusive
Cc1ccc(OCC2Cn3c(nc4c3c(=O)[nH]c(=O)n4C)O2)cc1C (centres undefined)	none
CC1CCCCN1CC(O)COCCC12CC3CC(CC(C3)C1)C2 (centres undefined)	Pf growth 48h inconclusive, Pf growth 96h 8.3µM
COc1ccc2[nH]c(C(=O)N3CCN(Cc4ccccc4)CC3)cc2c1OC	none
Cc1nc(CC(=O)c2c(C)cc(O)cc2O)cs1	HCMV inh -70.6
COc1cccc2c1Oc1ncccc1N(C(=O)CCC(=O)NCc1ccccc1)C2	Pf growth 48h inconclusive
CCN(CC)Cc1cc(O)c(CN(CC)CC)cc1O	Sm TGR inh 3.2µM, Giardia FBPA inh 5.6µM
COc1cc(C2c3c(oc4ccccc4c3=O)C(=O)N2Cc2ccc(C)cc2)ccc1O (centres undefined)	none (no result: Pf growth 48h, Pf growth 96h, Giardia FBPA inh)
CCc1nc(N)nc(N)c1-c1ccc(Cl)cc1	HCMV inh -98.6, Pf growth 48h 0.0828µM, Pf growth 96h 4.26µM
COC(=O)CNC(c1ccccc1)c1cc(C)ccc1NC(=O)c1cccc(Cl)c1 (centres undefined)	Pf growth 48h inconclusive, Pf growth 96h 13µM
Cc1ccc(S(=O)(=O)Oc2cccc(/C=N/Nc3ccc(C(=O)O)cc3)c2)cc1	Giardia FBPA inh 17.7µM
CC(c1ccc(Br)cc1)N1CC23C=CC(O2)C(C(=O)O)C3C1=O (centres undefined)	none (no result: Pf growth 48h)
O=C(O)COc1ccccc1/C=N/NC(=O)CNC(=O)c1ccco1	none (no result: Giardia FBPA inh)
CC(=O)N1c2ccc(S(=O)(=O)N3CCC(C(=O)NCc4ccc(Cl)cc4)CC3)cc2CC1C (centres undefined)	HCMV inh inconclusive, Pf growth 48h 9.3µM (no result: Giardia FBPA inh)
Cc1c(Cl)cccc1NC(=S)NN1CCOCC1	Sm TGR inh 32µM (no result: Pf growth 48h)
O=C(NCCc1ccccc1)c1csc(C(O)Cc2ccc(F)cc2)n1 (centres undefined)	none (no result: Pf growth 48h, Sm TGR inh, Pf growth 96h, Giardia FBPA inh)
O=C(COc1ccc(F)cc1)Nc1nc2c(s1)CCCC2	Pf growth 96h inconclusive
CC(=O)c1cccc(NS(=O)(=O)c2ccc3[nH]c4c(c3c2)CCCCCC4)c1	none (no result: Pf growth 48h, Pf growth 96h, Giardia FBPA inh)
CCN1CCN(c2cc(C)c3cc(NC(=O)/C=C/c4cccc(OC)c4OC)ccc3n2)CC1	HCMV inh -99.7 (no result: Pf growth 48h, Pf growth 96h, Giardia FBPA inh)
C/C(=N\NC(=O)c1cc(-c2ccc(C)s2)[nH]n1)c1ccco1	none
Cc1ccc[n+](CC(=O)Nc2ccc(C)c(C)c2)c1	Pf growth 96h inconclusive
Cc1cc(N2CCCCC2)nc2ccc(NC(=O)c3ccc(Br)o3)cc12	none (no result: Pf growth 48h, Pf growth 96h)
COc1ccc(N2CCN(C(=O)CSc3nc4nc(C)cc(C)n4n3)CC2)cc1	Pf growth 48h inconclusive, Pf growth 96h 13µM (no result: Giardia FBPA inh)
COc1ccccc1N(C(C)=O)c1nc(C)cc(C)c1C#N	Pf growth 96h 9.3µM
Cc1ccc(OCCN2CCN(C(=O)CCC(=O)Nc3nnc(C)s3)CC2)cc1	HCMV inh -101, Pf growth 96h inconclusive
CC(=O)Nc1ccc(N/C(C)=C/C(=O)c2cccnc2)cc1	HCMV inh -61
CCOc1ccc(N2C(=O)CC(N3CCN(C(=O)CN4CCCC4)CC3)C2=O)cc1 (centres undefined)	Sm TGR inh 35µM
CCOC(=O)c1ccc(NCCc2ccc(OC)c(OC)c2)c(N)c1	Pf growth 48h 9.28µM, Pf growth 96h inconclusive
CCOC(=O)c1c(C)[nH]c(C)c1C(=O)COC(=O)c1ccc(OC)c(OC)c1	Pf growth 48h inconclusive, Pf growth 96h inconclusive
CC(=O)n1c(Cl)c(NC(=O)CCl)c2ccccc21	HCMV inh -98.3, Sm TGR inh inconclusive, Pf growth 96h 2.08µM (no result: Pf growth 48h)
CCCc1cc(=O)n2c(C(=O)Nc3ccc(OCC)cc3)c(C(=O)Nc3ccc(C)cc3)sc2n1	HCMV inh -83.7 (no result: Pf growth 48h, Pf growth 96h, Giardia FBPA inh)
CCSC1(SCC)N=C(N)C2(C#N)C(c3ccc(F)cc3)C12C#N (centres undefined)	HCMV inh -107, Sm TGR inh inconclusive, Pf growth 96h inconclusive
OC(CNCc1cccs1)c1ccccc1 (centres undefined)	Pf growth 48h 13µM, Pf growth 96h inconclusive (no result: HCMV inh)
Cc1ccc(C(=O)NNC(=O)CCCCC(=O)NNC(=O)c2ccc(C)cc2)cc1	Pf growth 96h inconclusive
